Data taken from PubChem BioAssay (NCATS).
Inconclusive results are not listed. Where a call stands in place of a potency, no number is given. Values without a mark were called inactive. Active and inactive are the calls of the source. Calls follow the shape of the dose curve; as a rule, active = well fitted cell-killing curve with a large enough effect; inconclusive = small, poorly fitted or top-dose-only effect, or effect the other way; inactive = no such curve, though single readings can be large or run the other way.

test: Viability qHTS for spleen associated tyrosine kinase inhibitor (SYKi) drug resistant MV4-11 cells (AID 1963824); conditions: SYKi-resistant MV4-11 viability, CellTiter-Glo, 72 h; series mostly up to 45 µM; also: nearly all actives have a fitted effect of over 35% in size
Method in brief: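 CellTiter-Glo luminescence, read 10 min after reagent addition, reports viability after a 72 hr compound exposure. Cells are an MV4-11 line made resistant to SYK inhibition, seeded at 500 per well onto compound-containing plates.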
Potency is read from the fitted curve at half-maximal effect.

| SMILES | viability, % of control | Potency |
| --- | --- | --- |
| CC(C)=CCC[C@](C)(O[C@@H]1O[C@H](CO[C@@H]2O[C@@H](CO)[C@H](O)[C@H]2O[C@@H]2OC[C@@H](O)[C@H](O)[C@H]2O)[C@@H](O)[C@H](O)[C@H]1O)[C@H]1CC[C@]2(C)[C@@H]1[C@H](O)CC1[C@@]3(C)CC[C@H](O[C@@H]4O[C@H](CO)[C@@H](O)[C@H](O)[C@H]4O[C@@H]4O[C@H](CO)[C@@H](O)[C@H](O)[C@H]4O)C(C)(C)C3CC[C@]12C (stereo not given in full) | 92.9% [at 9.25 µM] |  |
| CC1(C)C(=O)N2c3ccccc3C(O)(CC(C(=O)O)n3cnc4ccccc4c3=O)C2N1O (stereo not given) |  | 252 nM (active) |
| C/C(=C\C=C\C(C)C1CCC2(C)C3CCC4C(C)(C)C(=O)CCC45CC35CCC12C)C(=O)O (stereo not given) |  | 6320 nM (active) |
| CC(C)(OC1OC(CO)C(O)C(O)C1O)C1CCC(O)(CO)C2CC(=O)C(C)(O)C2C1 (stereo not given) |  | inactive |
| Cc1occc(=O)c1O[C@@H]1O[C@H](CO)[C@@H](O)[C@H](O)[C@H]1O |  | inactive |
| CC[C@H](/C=C/[C@@H](C)[C@H]1CC[C@H]2[C@@H]3CC=C4C[C@@H](O)CC[C@]4(C)[C@H]3CC[C@]12C)C(C)C | 108% [at 4.97 µM] |  |
| CC(C)c1nc(-c2ccc(NC(=O)Nc3cccc(C(F)(F)F)c3)c3ccccc23)c2c(N)nccn12 |  | 411 nM (active) |
| CSC(=O)OCC1=C[C@@H]2OC(=O)C3=CO[C@@H](O[C@@H]4O[C@H](CO)[C@@H](O)[C@H](O)[C@H]4O)[C@H]1[C@@H]32 |  | inactive |
| Cc1cccc(/C=N/Nc2cc(N3CCOCC3)n3nc(-c4ccncc4)cc3n2)c1 |  | 291 nM (active) |
| C=C1C(=O)O[C@H]2C3=C(C)CCC[C@]3(C)C(=O)C[C@@H]12 |  | 920 nM (active) |
| CC(C)C(O)(CO)CCO[C@@H]1O[C@H](CO[C@H]2OC[C@](O)(CO)[C@H]2O)[C@@H](O)[C@H](O)[C@H]1O (stereo not given in full) |  | inactive |
| CC1CCC2C(C)(C)[C@H](O)CC[C@]2(C)C12Cc1c(O)cc3c(c1O2)CN(C(CCC(=O)O)C(=O)O)C3=O (stereo not given in full) |  | inactive |
| COc1cc([C@H]2OC[C@](O)(Cc3ccc(O[C@@H]4O[C@H](CO)[C@@H](O)[C@H](O)[C@H]4O)c(OC)c3)[C@@H]2CO)ccc1O |  | inactive |
| COc1cc(CO)ccc1O[C@@H]1O[C@H](CO)[C@@H](O)[C@H](O)[C@H]1O |  | inactive |
| C=CC(C)(CCC=C(C)C)O[C@@H]1O[C@H](CO)[C@@H](O)[C@H](O)[C@H]1O (stereo not given in full) |  | inactive |
| COc1ccc2c(c1)O[C@H](O[C@@H]1O[C@H](CO)[C@@H](O)[C@H](O)[C@H]1O)C(=O)N2 |  | inactive |
| COc1cc(/C=C/C(=O)O[C@H]2C[C@@H]3C(C(=O)O)=CO[C@@H](O[C@@H]4O[C@H](CO)[C@@H](O)[C@H](O)[C@H]4O)[C@@H]3[C@H]2C)ccc1O |  | inactive |
| CCN1CCN(Cc2ccc(C(=O)Nc3ccc(C)c(Oc4ccc5c(c4)CC(=O)N5)c3)cc2C(F)(F)F)CC1 |  | 8200 nM (active) |
| NC1CCCCN(c2c(F)cc3c(=O)c(C(=O)O)cn(C4CC4)c3c2Cl)C1 (stereo not given) |  | inactive |
| CC(C)C(C#N)O[C@@H]1O[C@H](CO[C@@H]2O[C@@H](C)[C@H](O)[C@@H](O)[C@H]2O)[C@@H](O)[C@H](O)[C@H]1O (stereo not given in full) |  | inactive |

| SMILES | viability, % of control | Potency |
| --- | --- | --- |
| OC[C@H]1O[C@@H](OCCc2ccccc2)[C@H](O)[C@@H](O)[C@@H]1O |  | inactive |
| COc1c2c(c(C)c3c1C(=O)OC3)OC1(C)CC(O)C3(O)C(C)(C)OC(=O)CCC3(C)C1C2 (stereo not given) |  | inactive |
| C=C(C)C(=O)O[C@H]1C[C@@](C)(O)C(=O)CC(O)/C(C)=C\[C@H]2OC(=O)C(=C)[C@H]12 (stereo not given in full) |  | 2020 nM (active) |
| CC1(C)CC[C@]23CO[C@@]4(CCC5[C@@]6(C)CC[C@H](O[C@@H]7OC[C@H](O[C@@H]8O[C@H](CO)[C@@H](O)[C@H](O)[C@H]8O)[C@H](O)[C@H]7O[C@@H]7O[C@H](CO)[C@@H](O[C@@H]8O[C@H](CO)[C@@H](O)[C@H](O)[C@H]8O)[C@H](O)[C@H]7O)[C@@](C)(CO)C6CC[C@@]5(C)[C@]4(C)C[C@H]2OC2OCC(O)C(O)C2O)C3C1 (stereo not given in full) |  | 3090 nM (active) |
| CC1(C)C[C@@H]2[C@H](C1)[C@@]1(C)C[C@]13C(O)OC[C@]3(O)[C@H]2O (stereo not given in full) |  | inactive |
| O=C(O)CC(CCc1ccccc1)OC1OC(CO)C(O)C(O)C1O (stereo not given) |  | inactive |
| COc1cc2c(c(OC)c1O)C(c1ccc(O)cc1)C1C(=O)OC3C(COC(=O)C1=C2)OC(CO)(OC1OC(COC(=O)/C=C/c2ccc(OC4OC(C)C(O)C(O)C4O)cc2)C(O)C(O)C1O)C3O (stereo not given) | 81.2% [at 9.25 µM] |  |
| C[C@@H]1O[C@@H](O[C@H]2[C@H](O)[C@@H](O)[C@H](OC(=O)[C@]34CCC(C)(C)C[C@H]3C3=CCC5[C@@]6(C)CC[C@H](O[C@@H]7O[C@H](C(=O)O)[C@@H](O)[C@H](O)[C@H]7O)C(C)(C)C6CC[C@@]5(C)[C@]3(C)CC4)O[C@@H]2CO)[C@H](O)[C@H](O)[C@H]1O (stereo not given in full) | 75.6% [at 9.25 µM] |  |
| CC1(C)COC(=O)[C@@H]1O[C@@H]1O[C@H](CO)[C@@H](O)[C@H](O)[C@H]1O |  | inactive |
| C=C(C(=O)O)C1CCC2(C)CCC(O)C(C)(O)C2C1 (stereo not given) |  | inactive |
| CN(Cc1ccc(C(C)(C)C)cc1)Cc1cccc2ccccc12 |  | inactive |
| C/C(=C\CCC(C)(C)O)CCO[C@@H]1O[C@H](CO[C@@H]2O[C@@H](C)[C@H](O)[C@@H](O)[C@H]2O)[C@@H](O)[C@H](O)[C@H]1O |  | inactive |
| CCc1c(C)nc2c(-c3cnn(-c4cc(CO)ccn4)c3)c[nH]n2c1=O |  | inactive |
| CCC1=CC2CN(C1)Cc1c([nH]c3ccccc13)[C@@](C(=O)OC)(c1cc3c(cc1OC)N(C)[C@H]1[C@@](O)(C(=O)OC)[C@H](OC(C)=O)[C@]4(CC)C=CCN5CC[C@]31[C@@H]54)C2 (stereo not given in full) |  | 12.6 nM (active) |
| CC(/C=C/[C@]1(O)[C@@]2(C)CO[C@@]1(C)C[C@@H](O)C2)=C\C(=O)O[C@@H]1O[C@H](CO)[C@@H](O)[C@H](O)[C@H]1O |  | inactive |
| CC1CCC2C(=CCC(O)C2(C)C)C1(C)Cc1c(O)cc(CO)c(C=O)c1O (stereo not given) |  | 7180 nM (active) |
| C=CC(C)(O)CC[C@@H]1[C@@]2(C)CCCC(C)(C)C2CC[C@@]1(C)O (stereo not given in full) |  | 20600 nM (active) |
| CC1CC(=O)C2=C(C1)C1OC1C1(O)C2C(=O)c2cccc(O)c2C1O (stereo not given) |  | inactive |
| CCN1CCN(c2ccc(Nc3ccc(-c4ccc(C(N)=O)cc4)n4ncnc34)cc2)CC1 |  | 651 nM (active) |
| CC(=O)C1(C)CCC2C3C=C(C)C4=CC(=O)CCC4(C)C3CCC21C (stereo not given) |  | 7310 nM (active) |
